Assay results from PubChem BioAssay (NCATS).
“And” between values parts separate entries of the source, which are not always exact repeats. Equal values may be shown once. Results filed as inconclusive are left out. The source made the active and inactive calls. Unless noted, calls come from the whole dose curve; as a rule, active = well fitted curve in the direction sought with a large enough effect; inconclusive = small, poorly fitted or top-dose-only effect, or another doubt; inactive = no such curve, though single readings can be large; an effect the other way counts as inactive or inconclusive.

Experiments:
[1] = target: Mitogen-activated protein kinase 10 (Mus musculus) (UniProt Q61831); assay: JNK3 AlphaScreen Assay (AID 530; active = well fitted curve in either direction with a large enough effect, not every such curve was filed as active;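 note: kinase came from lysate of stimulated human HepG2 cells; signal reports phosphorylation of biotinylated GST-cJun 1-79 at Ser73 with 10 µM ATP; % is set by controls: 0 for no effect and ±100 for the full control effect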)
Summary of the method: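 Biotinylated GST-cJun(1-79) served as substrate for JNK3 in HepG2 lysates stimulated with IL-1beta and TNF-alpha. ATP was 10 uM final, pH 7.6. Ser73 phosphorylation was quantified by AlphaScreen (680 nm excitation).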

[2] = Cell Viability - HepG2 (AID 433; calls by dose curve;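 note: potency is the fitted concentration of half-maximal effect; potency for ATP loss meaning cytotoxicity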); conditions: qHTS
Summary of the method: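 ATP luminescence (CellTiter-Glo) after 40 h compound exposure, 37 °C, HepG2, 1500 cells/well, complete medium. Normalized: DMSO = basal, 100 uM tamoxifen = 100% inhibition. AC50 via standard Hill equation.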

[3] = Cell Viability - MRC5 (AID 434; calls by dose curve;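 note: potency is the fitted concentration of half-maximal effect; cells exposed to compound for 40 hours at 37 °C; potency reflects cytotoxicity seen as loss of intracellular ATP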); conditions: MRC5 lung fibroblast viability, qHTS
Summary of the method: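 Decrease in intracellular ATP, quantified by luciferase light output, reflects compound toxicity toward MRC5 cells exposed for 40 hr in complete culture medium. Concentration-response curves, scaled between DMSO and 100 uM tamoxifen, gave AC50 values.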

[4] = Cell Viability - HUV-EC-C (AID 542); note: % is set by controls: 0 for no effect and ±100 for the full control effect; nearly all actives have a fitted effect of over 35% in size
Summary of the method: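 Concentration-dependent ATP loss in HUV-EC-C cells is the measure. Exposure lasts 40 hr at 37 °C; luminescence follows CellTiter-Glo addition, and Hill fits give AC50.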

[5] = Cell Viability - SH-SY5Y (AID 544); conditions: SH-SY5Y neuroblastoma cell viability; viability change, negative = cytotoxic: at 92.2 µM (top of the series);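 note: 0% = DMSO alone and -100% = 100 µM tamoxifen; nearly all actives have a fitted effect of over 55% in size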
Summary of the method: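 Quantitative HTS in SH-SY5Y neuroblastoma cells, 40 hr treatment at 37 °C, ATP content by luciferase luminescence; AC50 from Hill fits.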

[6] = Cell Viability - Renal Proximal Tubule (AID 545); conditions: renal proximal tubule cells viability; at 91.7 µM (top of the series), primary cells of rat origin unless noted;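 note: 0% = DMSO only and -100% = 100 µM tamoxifen; nearly all actives have a fitted effect of over 40% in size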
Summary of the method: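 Rat kidney proximal tubule cells, freshly isolated; 1000 cells/well, 5 hr settle, compound 40 hr 37 °C. CellTiter-Glo 20 min RT, luminescence read. AC50 by standard Hill fit.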

[7] = Cell Viability - Mesenchymal (AID 546);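 note: cells exposed to compound for 40 hours before reading; 0% = DMSO only and -100% = 100 µM tamoxifen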
Summary of the method: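 In this qHTS cytotoxicity format, glomerulus-derived human mesenchymal kidney cells received compound for 40 hr, then luciferase-based ATP quantitation. Concentration-response data were fitted with the Hill equation.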

[8] = Cellular Toxicity (caspase-3) HUV-EC-C (AID 656);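 note: 0% = DMSO basal and 100% = 100 µM tamoxifen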
Summary of the method: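 Luminescent caspase-3/7 activation (aminoluciferin substrate cleavage) in HUV-EC-C cells after 16 hr compound exposure, 37°C. Signal normalized to DMSO basal and 100 uM tamoxifen as 100%; AC50 from concentration-response fitted with the Hill equation.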

[9] = Cellular Toxicity (caspase-3) SHSY5Y (AID 657)
Summary of the method: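 Luminescent caspase-3/7 readout (aminoluciferin release) in SH-SY5Y cells after 16 h compound exposure in complete medium. Activity scaled between DMSO basal and 10 uM staurosporine as 100%; concentration-response fitted to Hill equation for AC50.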

[10] = Cellular Toxicity (caspase-3) MRC-5 (AID 659);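 note: 0% = DMSO basal and 100% = 10 µM staurosporine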
Summary of the method: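 Apoptosis readout in MRC-5 cells: luciferase light generated after caspase 3/7 cleaves a peptide-aminoluciferin substrate, measured post 16 hr compound incubation at 37 °C.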

[11] = Cellular Toxicity (caspase-3) Mesangial (AID 660);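 note: combined caspase 3 and 7 activity read by Caspase-Glo luminescence; cells exposed to compound for 16 h before the caspase read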
Summary of the method: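 AC50 values come from Hill-equation fits of caspase 3/7 activation, measured as Caspase-Glo luminescence in human glomerular mesangial cells exposed to compound for 16 h at 37 °C; 100% set by 100 uM tamoxifen.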

[12] = Cell Viability - LYMP1-002 - Assay at 16 hr (AID 948);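 note: 0% = DMSO alone and full effect = 92 µM tetraoctylammonium bromide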
Summary of the method: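 LYMP1-002 human lymphoblastoid cells, 2500/well; 5 hr 37 C; cpd 16 hr 37 C; CellTiter-Glo 30 min RT; luminescence (ATP). Concentration-response, Hill-fit AC50. Pos ctrl tetraoctylammonium bromide.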

[13] = MultiTox-Fluor Cytotoxicity Assay - LYMP1-003 - Dead Cells (AID 961); note: nearly all actives have a fitted effect of over 70% in size
Summary of the method: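 Dead-cell protease release, detected as bis-AAF-R110 fluorescence at 485/520 nm, was measured in LYMP1-003 cells after 16 h compound treatment at 37 C. AC50 values came from Hill-modeled qHTS curves normalized to DMSO (0%) and 15 uM tetraoctylammonium bromide (100%).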

[14] = Cell Viability - LYMP1-003 - Assay at 24 hr (AID 963);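 note: plate controls were DMSO only for no effect and tetraoctylammonium bromide positive control for full effect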
Summary of the method: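 The lymphoblastoid line was treated with titrated compounds for 24 hours, and viable cell number estimated from luciferase-based ATP luminescence.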

[15] = Cell Viability - LYMP2-015 (AID 971);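 note: cells exposed to compound for 24 h; 0% = DMSO only and full effect = 92 µM tetraoctylammonium bromide; nearly all actives have a fitted effect of over 55% in size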
Summary of the method: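 AC50 values reflect Hill-model fits of ATP-based luminescence (CellTiter-Glo) from a human lymphoblastoid line, 2500 cells/well, treated 24 hr at 37 C.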

[16] = Cell Viability - LYMP2-025 (AID 976);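 note: cells exposed to compound for 24 h at 37 °C; plate controls were DMSO only for no effect and tetraoctylammonium bromide control for full effect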
Summary of the method: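 Luminescent ATP readout after 24 hr treatment of a human lymphoblastoid line (LYMP2-025, 2500 cells/well, 37 C). Reagent developed 30 min at room temperature; AC50 fitted with the Hill equation.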

[17] = qHTS Assay for Identification of Small Molecule Inducers of Hypoxia Response (AID 2120; active = well fitted curve in the direction sought with a large enough effect in the signal ratio, with a control signal flat, not every such curve was filed as active; the % refers to the signal ratio; note: 0% is about no effect)
Summary of the method: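 HRE-bla ME-180, 2500 cells/well, 0.5% dialyzed FBS medium; cpd titration, 17 h 37 degrees C; CCF4 2.5 h RT; Ex 405, Em 460/530 ratio -> %Activity, AC50.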

[18] = qHTS assay for small molecule agonists of the antioxidant response element (ARE) signaling pathway measured by Nrf2-dependant transcriptional activity - cell viability counter screen (AID 720653; active = well fitted curve in the direction sought with a large enough effect in the repeat runs; an effect the other way counts as inactive or inconclusive; note: % is set by controls: 0 for no effect and ±100 for the full control effect); conditions: ARE-bla HepG2 viability, CellTiter-Glo ATP luminescence, 16 h; hits give low values
Summary of the method: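 ARE-bla HepG2 cells (2,000/well) rested 5 hrs at 37C/5% CO2, then exposed to compounds in DMSO for 16 hrs. Viability was read in the same wells as intracellular ATP by luminescence, 30 min at room temperature after reagent addition.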

[19] = qHTS assay for cell viability of HEK293 cells (AID 743288); conditions: ATP luminescence (CellTiter-Glo), 18 h; max response: hits give low values; note: % is set by controls: 0 for no effect and ±100 for the full control effect; nearly all actives have a fitted effect of over 50% in size
Summary of the method: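 ATP luminescence (CellTiter-Glo) reports metabolically competent cell number after parental HEK293 cells, 2,000/well, were treated with DMSO-dissolved compounds for 18 h at 37 C; reagent incubation 30 min, room temperature.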

[20] = qHTS assay for cell viability of the p53RE-bla HCT-116 cell line (AID 743292); note: % is set by controls: 0 for no effect and ±100 for the full control effect; nearly all actives have a fitted effect of over 55% in size
Summary of the method: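 Readout: CellTiter-Glo luminescence after 30 min RT. Treatment: compounds in DMSO, 16 h, 37 C. Cells: CellSensor p53RE-bla HCT-116, 4,000/well, preincubated 5 h.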

O=C(Oc1ccccc1)N1CCC[C@@]2(CCN(Cc3cc(C(F)(F)F)cc(C(F)(F)F)c3)C2)C1
inactive: outcome [1]

c1ccc(-c2ccccc2)cc1
inactive: Potency [2] > 92 µM | Potency [3] > 92 µM | outcome [1] | Potency [4] | Potency [5] | activity change, negative = cytotoxicity [6] 1.72% | outcome [7] | outcome [8] | outcome [9] | outcome [10] | outcome [11] | Potency [12] | Potency [13] | Potency [14] | Potency [15] | Potency [16] | outcome [17] | max response [18] -4.39% and -5.27% | max response [19] 8.08% and -1.75% | Potency [20]

Clc1nc(Cl)nc(Nc2ccccc2Cl)n1
inactive: Potency [2] > 92 µM | Potency [3] > 92 µM | outcome [1] | Potency [4] | Potency [5] | activity change, negative = cytotoxicity [6] -4.26% | outcome [7] | outcome [8] | outcome [9] | outcome [10] | outcome [11] | Potency [12] | Potency [13] | Potency [14] | Potency [15] | Potency [16] | outcome [17] | max response [18] -2.86% and -6.99% | max response [19] 1.75% and 3.89% | Potency [20]

COc1ccc2c(c1OC)CN1CCc3cc4c(cc3[C@H]1C2)OCO4
inactive: outcome [1]

CCOP(=S)(OCC)SCSC(C)(C)C
inactive: Potency [2] > 92 µM | Potency [3] > 92 µM | outcome [1] | Potency [4] | Potency [5] | activity change, negative = cytotoxicity [6] 1.14% | outcome [7] | outcome [8] | outcome [9] | outcome [10] | outcome [11] | Potency [12] | Potency [13] | Potency [14] | Potency [15] | Potency [16] | outcome [17] | max response [18] -1.33% and 1.99% | max response [19] -9.58% and -1.13% | Potency [20]

Brc1ccc(Oc2cc(Br)c(Br)cc2Br)c(Br)c1
inactive: Potency [2] > 92 µM | Potency [3] > 92 µM | Potency [4] | Potency [5] | activity change, negative = cytotoxicity [6] -20.3% [at 91.7 µM] and -14.3% [at 91.7 µM] | outcome [7] | outcome [8] | outcome [9] | outcome [10] | outcome [11] | Potency [12] | Potency [13] | Potency [14] | Potency [15] | Potency [16] | outcome [17] | max response [18] -1.22% and 3.3% and -21% | max response [19] -22.3% and -23.6% | Potency [20]

[O-][Br+2]([O-])O
inactive: Potency [2] > 92 µM | Potency [3] > 92 µM | outcome [1] | Potency [4] | Potency [5] | activity change, negative = cytotoxicity [6] -9.6% and -6.64% | outcome [7] | outcome [8] | outcome [9] | outcome [10] | outcome [11] | Potency [12] | Potency [13] | Potency [14] | Potency [15] | Potency [16] | outcome [17] | max response [18] 3.23% and -1.6% | max response [19] -15.7% and 1.39% | Potency [20]

CC(=O)O[C@H]1C[C@@H](O[C@@H]2[C@H](C)O[C@H](O[C@@H]3[C@H](C)O[C@H](O[C@@H]4CC[C@@]5(C)[C@@H](CC[C@]6(C)[C@]5(C)C[C@H](O)[C@]5(C)[C@@H](C7=CC(=O)OC7)CC[C@@]56O)C4)C[C@@H]3O)C[C@@H]2O)O[C@@H](C)[C@H]1O[C@H]1O[C@@H](CO)[C@@H](O)[C@@H](O)[C@@H]1O
inactive: outcome [1]

ClC(Cl)=C(Cl)Cl
inactive: Potency [2] > 92 µM | Potency [3] > 92 µM | outcome [1] | Potency [4] | Potency [5] | activity change, negative = cytotoxicity [6] -15.6% and -5.24% | outcome [7] | outcome [8] | outcome [9] | outcome [10] | outcome [11] | Potency [12] | Potency [13] | Potency [14] | Potency [15] | Potency [16] | outcome [17] | max response [18] 5.48% and 2.15% | max response [19] 2.96% and -9.63% | Potency [20]

C=CC(N)=O
inactive: Potency [2] > 92 µM | Potency [3] > 92 µM | outcome [1] | Potency [4] | Potency [5] | activity change, negative = cytotoxicity [6] 6.17% and -0.476% | outcome [7] | outcome [8] | outcome [9] | outcome [10] | outcome [11] | Potency [12] | Potency [13] | Potency [14] | Potency [15] | Potency [16] | outcome [17] | max response [18] -3.97% and 4.84% and 3.74% | max response [19] -9.64% and 2.95% and 5.31% | Potency [20]

CCN1C[C@@]2(COC)CC[C@H](O)[C@@]34[C@@H]2C[C@@H]([C@@H]13)[C@]1(O)C[C@@H](OC)C2C[C@H]4[C@H]1[C@H]2OC(C)=O
inactive: outcome [1]

O=C(Cl)C(Cl)(Cl)Cl
inactive: Potency [2] > 92 µM | Potency [3] > 92 µM | outcome [1] | Potency [4] | Potency [5] | activity change, negative = cytotoxicity [6] 0.33% | outcome [7] | outcome [8] | outcome [9] | outcome [10] | outcome [11] | Potency [12] | Potency [13] | Potency [14] | Potency [15] | Potency [16] | outcome [17] | max response [18] -1.42% | max response [19] -17% | Potency [20]

O=C(Oc1ccccc1)N1CCC[C@@]2(CCN(C(c3ccccc3)c3ccccc3)C2)C1
inactive: outcome [1]

C[C@@H]1O[C@H](O[C@@H]2CC[C@@]3(C=O)[C@H]4CC[C@@]5(C)[C@@H](C6=CC(=O)OC6)CC[C@@]5(O)[C@@H]4CC[C@]3(O)C2)C[C@H](O)[C@@H]1O
inactive: outcome [1]
